Measured values taken from PubChem BioAssay (EPA / NIEHS).
Active and inactive are the calls of the source. Rule for the calls: active = hit-call score of the fitted dose curve at least 0.9, where 1 is the maximum; inactive = score below 0.9.

Assay: BSK_3C_uPAR: BioMAP Diversity Plus: 3C Assay for Urokinase-type plasminogen activator receptor (uPAR) Biomarker Activity (AID 2282998)
Conditions: BioMAP 3C HUVEC, uPAR biomarker ELISA; actives raise or lower the signal
Method in brief: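 ELISA readout of uPAR on human vascular endothelium (umbilical vein primary cells), taken 24 h after chemical dosing. Increases and decreases are both fitted relative to DMSO vehicle.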
For `OC(CCl)CCl`, the outcome was “inactive”.
In the case of `CCCCCCCCN(C)C`, the outcome is reported as “inactive”.
With `CCCC(CCC)C(=O)O` the outcome was “inactive”.
For `OCCNCCO`, the outcome was “inactive”.
For `CC[C@H](C)C(=O)O[C@H]1C[C@H](O)C=C2C=C[C@H](C)[C@H](CC[C@@H](O)C[C@@H](O)CC(=O)O)[C@H]21`, the outcome was “inactive”.
With `CC(C)CCCCCCOC(=O)C1CCCCC1C(=O)OCCCCCCC(C)C` (stereo unspecified) the outcome was “inactive”.
In the case of `c1ccc(C(O[C@@H]2CCCN(CCc3ccc4c(c3)OCO4)C2)c2ccccc2)cc1`, the AC50 is reported as 27.5 µM (active).
For `NNC(=O)c1ccncc1`, the outcome was “inactive”.
For `O=c1[nH]cnc2c1ncn2[C@H]1CC[C@@H](CO)O1`, the outcome was “inactive”.
With `OCc1c[nH]c2ccccc12` the AC50 was 20 µM (active).
For `c1ccc2cc3ccccc3cc2c1`, the outcome was “inactive”.
For `Cc1nccn1-c1ccc(Sc2cccc(C3(C(N)=O)CCOCC3)c2)cc1`, the outcome was “inactive”.
With `CC(C)C(=O)Nc1ccc([N+](=O)[O-])c(C(F)(F)F)c1` the outcome was “inactive”.
With `CCCCCOC(C)=O` the outcome was “inactive”.
For `OC(Cn1cncn1)(Cn1cncn1)c1ccc(F)cc1F`, the outcome was “inactive”.
With `COCc1nnc(-c2ccc[n+]([O-])c2)n1-c1c(Cl)c(Cl)cc2[nH]c(=O)c(=O)[nH]c12` the outcome was “inactive”.
For `CCc1cccc(CC)c1N`, the outcome was “inactive”.
In the case of `CCn1nc(C)c2c1C(=O)NCC(c1ccc(O)cc1)=N2`, the outcome is reported as “inactive”.
With `FC(F)C(F)(F)COCC1CO1` (stereo unspecified) the outcome was “inactive”.
With `Cc1ncc([C@@H](CCCCCCc2ccc3c(n2)NCCC3)CC(=O)O)cn1` the outcome was “inactive”.
With `CCCc1ccccc1` the outcome was “inactive”.
In the case of `O=C(O)c1cccc(C[C@@H]2COc3ccc(OCc4nc5cc(F)ccc5s4)cc3[C@@H]2O)c1`, the outcome is reported as “inactive”.
In the case of `NC(=O)NN=Cc1ccc([N+](=O)[O-])o1`, the outcome is reported as “inactive”.
For `CCCCCCCCCCCCCCCCOS(=O)(=O)O`, the outcome was “inactive”.
With `O=C1CN(N=Cc2ccc([N+](=O)[O-])o2)C(=O)N1` the outcome was “inactive”.
With `OCCOCCOCCO` the outcome was “inactive”.
For `O=C(O)c1ccc2c(c1)nc(C(=O)NC1CCN(C3CC3)CC1)n2Cc1cc(-c2ccc(Cl)s2)on1`, the outcome was “inactive”.
With `CCCCC(CC)C(=O)OCCOCCOCCOC(=O)C(CC)CCCC` (stereo unspecified) the outcome was “inactive”.

Assay: BSK_3C_VCAM1: BioMAP Diversity Plus: 3C Assay for Vascular cell adhesion molecule 1 (VCAM1) Biomarker Activity (AID 2282999)
Conditions: BioMAP 3C HUVEC, VCAM1 ELISA, cytokine-stimulated; actives raise or lower the signal
Method in brief: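 Activity fitted in both directions relative to DMSO, with ELISA measurement of the surface marker on primary HUVEC (3C) at 24 h post-treatment; parallel SRB staining (0.1% SRB, TCA-fixed, 560 nm) flagged overt cytotoxicity.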
In the case of `OC(CCl)CCl`, the outcome is reported as “inactive”.
In the case of `CCCCCCCCN(C)C`, the outcome is reported as “inactive”.
For `CCCC(CCC)C(=O)O`, the outcome was “inactive”.
With `OCCNCCO` the outcome was “inactive”.
With `CC[C@H](C)C(=O)O[C@H]1C[C@H](O)C=C2C=C[C@H](C)[C@H](CC[C@@H](O)C[C@@H](O)CC(=O)O)[C@H]21` the outcome was “inactive”.
With `CC(C)CCCCCCOC(=O)C1CCCCC1C(=O)OCCCCCCC(C)C` (stereo unspecified) the outcome was “inactive”.
With `c1ccc(C(O[C@@H]2CCCN(CCc3ccc4c(c3)OCO4)C2)c2ccccc2)cc1` the outcome was “inactive”.
In the case of `NNC(=O)c1ccncc1`, the outcome is reported as “inactive”.
In the case of `O=c1[nH]cnc2c1ncn2[C@H]1CC[C@@H](CO)O1`, the outcome is reported as “inactive”.
With `OCc1c[nH]c2ccccc12` the outcome was “inactive”.
For `c1ccc2cc3ccccc3cc2c1`, the outcome was “inactive”.
For `Cc1nccn1-c1ccc(Sc2cccc(C3(C(N)=O)CCOCC3)c2)cc1`, the outcome was “inactive”.
In the case of `CC(C)C(=O)Nc1ccc([N+](=O)[O-])c(C(F)(F)F)c1`, the outcome is reported as “inactive”.
For `CCCCCOC(C)=O`, the outcome was “inactive”.
In the case of `OC(Cn1cncn1)(Cn1cncn1)c1ccc(F)cc1F`, the outcome is reported as “inactive”.
With `COCc1nnc(-c2ccc[n+]([O-])c2)n1-c1c(Cl)c(Cl)cc2[nH]c(=O)c(=O)[nH]c12` the outcome was “inactive”.
For `CCc1cccc(CC)c1N`, the outcome was “inactive”.
In the case of `CCn1nc(C)c2c1C(=O)NCC(c1ccc(O)cc1)=N2`, the outcome is reported as “inactive”.
In the case of `FC(F)C(F)(F)COCC1CO1` (stereo unspecified), the outcome is reported as “inactive”.
For `Cc1ncc([C@@H](CCCCCCc2ccc3c(n2)NCCC3)CC(=O)O)cn1`, the outcome was “inactive”.
For `CCCc1ccccc1`, the outcome was “inactive”.
For `O=C(O)c1cccc(C[C@@H]2COc3ccc(OCc4nc5cc(F)ccc5s4)cc3[C@@H]2O)c1`, the outcome was “inactive”.
In the case of `NC(=O)NN=Cc1ccc([N+](=O)[O-])o1`, the outcome is reported as “inactive”.
With `CCCCCCCCCCCCCCCCOS(=O)(=O)O` the outcome was “inactive”.
In the case of `O=C1CN(N=Cc2ccc([N+](=O)[O-])o2)C(=O)N1`, the outcome is reported as “inactive”.
In the case of `OCCOCCOCCO`, the outcome is reported as “inactive”.
For `O=C(O)c1ccc2c(c1)nc(C(=O)NC1CCN(C3CC3)CC1)n2Cc1cc(-c2ccc(Cl)s2)on1`, the outcome was “inactive”.
With `CCCCC(CC)C(=O)OCCOCCOCCOC(=O)C(CC)CCCC` (stereo unspecified) the outcome was “inactive”.
